Most compounds without a hit are left out; they make up all but 3.4% or so of the library.
Tau ThT inhib – inhibitors of human tau fibril formation, thioflavin T binding. P10636. recombinant tau K18 P301L, heparin-induced fibrillization, ThT fluorescence. Potency, µM (series often up to 57.4 µM), most hits filed as inhibitors. 270,000 tested, 2.1% active; further: nearly all actives have a fitted effect of over 55% in size
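Heparin-induced (20 uM) aggregation of recombinant human K18 P301L tau, 15 uM unlabeled with 0.24 uM labeled, pH 7 acetate buffer, 6 hr at 37 C with compound. Fibrils quantified by 30 uM ThT fluorescence after 1 hr ambient incubation.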
Tau fluor cs – counter-screen for tau fibril formation inhibitors | Potency, µM (doses to about 57.7 µM) | 280,000 tested, 0.93% active | tau K18 P301L Alexa594 fluorescence, heparin fibrillization; further: nearly all actives have a fitted effect of over 55% in size
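Human tau K18 P301L (15 uM unlabeled, 0.24 uM Alexa 594-labeled) in 100 mM sodium acetate pH 7 with 20 uM heparin, 6 hr at 37 C. ThT 30 uM added, 1 hr ambient; Alexa 594 FP and total fluorescence read at 555/632 nm.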
JMJD2E inh – inhibitors of human JMJD2E histone demethylase. JMJD2E catalytic domain, FDH-coupled NADH fluorescence (FDH is formaldehyde dehydrogenase). Potency, µM (top dose mostly 57.1 µM), most hits filed as inhibitors. 230,000 tested, 1.6% active; active means well fitted inhibition curve with a large enough effect, not every such curve was filed as active; inconclusive means small, poorly fitted or top-dose-only effect, or another doubt; inactive means no such curve, though single readings can be large or run the other way; further: nearly all actives have a fitted effect of over 50% in size
Target sequence (B2RXH2 1-337 limits assumed): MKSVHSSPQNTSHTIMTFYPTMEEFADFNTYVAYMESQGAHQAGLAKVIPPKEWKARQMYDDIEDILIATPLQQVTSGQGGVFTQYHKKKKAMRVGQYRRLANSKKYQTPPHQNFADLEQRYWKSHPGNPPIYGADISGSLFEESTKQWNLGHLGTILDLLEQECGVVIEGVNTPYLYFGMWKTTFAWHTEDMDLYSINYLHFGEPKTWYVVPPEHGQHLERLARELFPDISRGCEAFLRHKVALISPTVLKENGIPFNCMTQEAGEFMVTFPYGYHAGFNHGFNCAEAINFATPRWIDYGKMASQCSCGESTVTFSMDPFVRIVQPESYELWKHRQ
GoLoco inh red – RGS12 GoLoco-Gai1 interaction inhibition; Gai1:RGS12 GoLoco peptide FP, rhodamine, 10 min; Potency, µM (doses to about 61.6 µM), actives largely listed as inhibitors; 230,000 tested, 0.44% active; AID 880; active means well fitted inhibition curve with a large enough effect, not every such curve was filed as active; inactive means no such curve, though single readings can be large or run the other way; further: nearly all actives have a fitted effect of over 30% in size
Target sequence (P63096 whole entry, looked up): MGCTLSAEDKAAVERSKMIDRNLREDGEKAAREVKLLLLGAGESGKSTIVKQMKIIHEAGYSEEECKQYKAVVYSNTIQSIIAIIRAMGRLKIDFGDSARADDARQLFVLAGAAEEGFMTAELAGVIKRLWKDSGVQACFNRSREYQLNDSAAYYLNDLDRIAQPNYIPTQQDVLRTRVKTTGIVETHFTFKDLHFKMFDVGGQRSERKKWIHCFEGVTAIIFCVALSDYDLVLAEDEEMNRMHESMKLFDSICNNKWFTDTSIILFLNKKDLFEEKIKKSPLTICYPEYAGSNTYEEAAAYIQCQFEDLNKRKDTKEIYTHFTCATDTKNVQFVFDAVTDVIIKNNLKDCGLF
Tau fibril FP – tau fibrillization inhibition (FP) | P10636 | K18 P301L tau heparin fibrillization, Alexa594 FP, 6 h | Potency, µM (doses to about 57.7 µM), hits mostly inhibitors | 280,000 tested, 0.39% active | AID 1468; further: nearly all actives have a fitted effect of over 55% in size
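Steps: dispense K18 P301L tau (15 uM plus 0.24 uM Alexa 594 tracer, final) in pH 7 sodium acetate; add compound; add heparin (20 uM final); incubate 6 hr, 37 C; add ThT (30 uM final); after 1 hr ambient, read FP.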
Hits are given with their value; - = inactive; ? = inconclusive; . = not tested or not shown; [ ] = another dose, or the depositor's remark. Unless noted, the call rests on the fitted dose curve; in most records, active means well fitted curve in the direction sought with a large enough effect; inconclusive means small, poorly fitted or top-dose-only effect, or another doubt; inactive means no such curve, though single readings can be large; an effect the other way counts as inactive or inconclusive.

SMILES	Tau ThT inhib	Tau fluor cs	JMJD2E inh	GoLoco inh red	Tau fibril FP
CCOc1ccc(S(=O)(=O)NCc2cccnc2)cc1C	-	-	-	-	-
c1ccc2sc(N3CCOCC3)nc2c1	-	-	-	-	-
Cc1ccccc1OCCSc1nc2ccc(NC(=O)c3cccc(F)c3)cc2s1	?	?	.	.	14µM
CCOC(=O)c1c(C)n(-c2ccc(C)cc2)c2ccc(OCC(O)CNCC3CCCO3)cc12 (centres undefined)	?	-	28µM	-	-
O=C1OCC/C1=C\c1ccc2c(c1)OCO2	-	-	-	-	-
CC1(C)Cc2ccccc2C2=NNC(=O)C2=N1	16µM	-	?	-	?
CCOc1cc(/C=N/NC(=O)COc2nc(C)cc(COC)c2C#N)ccc1O	-	-	-	-	-
CC1(C)CC(=O)C(C(c2ccco2)C2C(=O)CC(C)(C)CC2=O)C(=O)C1	28µM	-	-	-	?
CCN(CC)CCOc1ccc(/C(=C(/Cl)c2ccccc2)c2ccccc2)cc1	?	-	?	-	-
Cc1cc(=O)[nH]c(N/N=C/c2ccccn2)n1	-	-	-	-	-
Cc1c(NC(=O)/C(C#N)=C/c2ccc(-c3ccc(Cl)cc3)o2)c(=O)n(-c2ccccc2)n1C	14µM	-	-	-	-
CCOc1ccc(S(=O)(=O)NCCc2c(C)[nH]c3c(Cl)cccc23)cc1C	-	10µM[quencher]	.	.	-
O=C(NCc1ccco1)C1CCN(C(=O)N2CCOc3ccc(Cl)cc32)CC1	20µM	?	.	.	?
CC1=CC(C)(C)Nc2ccc(C)cc21	?	-	14.1µM	-	-
CCc1ccc(CNC(=O)c2sc3ncccc3c2-n2c(C)ccc2C)cc1	-	-	.	.	-
Cc1ccccc1/C=C/c1cc[n+](C)cc1	-	-	25µM	22µM	-
CCOc1ccc(N(CC)C(=O)Cn2cnc3sc(C)c(S(=O)(=O)N4CCN(c5ncccn5)CC4)c3c2=O)cc1	?	-	.	.	-
Nc1c(C(=O)Nc2ccc(Br)cc2)sc2nc(-c3ccco3)ccc12	5.01µM	?	?	-	-
O=C(Oc1ccc2c(=O)c(Oc3ccc4ccccc4c3)coc2c1)c1cncc(Br)c1	-	-	11.2µM	-	-
CC(NC(=O)c1sc2ncccc2c1-n1cccc1)c1ccccc1 (centres undefined)	-	-	.	.	-
Cc1ccc(NC(=O)c2cc(S(=O)(=O)NC3CCCCC3)ccc2F)cc1Cl	-	-	.	.	?
COc1ccc(C2C(C#N)=C(C)NC3=C2C(=O)c2ccccc23)cc1 (centres undefined)	?	-	?	-	-
Cc1sc2c(c1C)c(=O)n(-c1cccc(C(F)(F)F)c1)c(=O)n2Cc1ccc(F)cc1	-	-	.	.	-
COc1ccc(-n2c(/C=C/c3c(C)[nH]c4ccccc34)nc3ccccc3c2=O)cc1	-	-	.	.	-
CCN1/C(=N\N)c2cccc3cccc1c23	7.94µM	?	-	-	-
SMILES	Tau ThT inhib	Tau fluor cs	JMJD2E inh	GoLoco inh red	Tau fibril FP
O=C1/C(=C\c2ccc(O)cc2)SC(=S)N1c1cccnc1	?	-	-	-	-
O=C1/C(=C/C=C/c2ccco2)SC(=S)N1c1ccc(O)cc1	4µM	11µM[quencher]	14µM	-	?
Nc1nonc1N/N=C/c1c(O)ccc2ccccc12	?	10µM[quencher]	-	-	-
Cc1cccc(N2C(=O)c3cccc4c(N(C)CCO)ccc(c34)C2=O)c1	?	-	?	25.1µM	-
S=C(NNc1ccc2ccccc2c1)NC1CCCCC1	25.1µM	?	11.2µM	-	?
Cc1ccc(NS(=O)(=O)c2ccc3[nH]c4c(c3c2)CCCCCC4)cc1C	-	13µM[quencher]	.	.	-
Cc1nn(-c2ccccc2)c2c1C(c1ccc(O)c(O)c1)N1C(=N2)C(Nc2ccccc2)=Nc2ccccc21 (centres undefined)	?	14.1µM[quencher]	17.8µM	-	-
COc1ccc(NC(=S)Nc2ccc(OCc3ccccc3)cc2)cc1OC	?	25.1µM[quencher]	-	-	-
COc1ccc(NC(=O)c2c(NCc3ccc(C)o3)sc3c2CCCCC3)c(OC)c1	18µM	?	.	.	?
Cc1c(NC(=O)Nc2ccccc2C(F)(F)F)sc2nc3n(c(=O)c12)CCC(C)CC3 (centres undefined)	-	13µM[quencher]	.	.	?
CCN(c1ccccc1)c1nnc(NC(=O)Nc2ccc(C)cc2)s1	?	-	.	.	-
COC(=O)c1ccc(NC(=O)Nc2ccc(F)c(Cl)c2)cc1	?	?	-	-	16µM
Oc1ccc(/C(Cc2ccc3ccccc3n2)=N\Nc2ccccc2)c(O)c1	11µM	11µM[quencher]	-	-	-
Cc1cc(=O)n2[nH]c(-c3ccsc3-n3c(C)ccc3C)cc2n1	.	?	?	-	?
Cc1ccc(C)c(CSc2nnc(C)n3c2cc2sccc23)c1	?	-	.	.	-
COC(=O)c1cc(NC(=O)c2cccc(C(F)(F)F)c2)c(=O)oc1C	-	-	-	-	-
COc1ccc(C(=O)ON=C2C=C(C)C(=O)C(C)=C2)cc1	-	-	-	-	-
Cc1cccc(CCNC(=O)c2c[nH]c3ccc(S(=O)(=O)Nc4ccccc4F)cc3c2=O)c1	-	?	.	.	7.1µM
COc1cc(/C=C(\C#N)c2nc3ccccc3[nH]2)cc(Br)c1OCc1ccccc1	?	12.6µM[quencher]	?	-	?
Cn1c(-c2ccccc2)c(/C=N/NC(=O)c2ccc(O)cc2)c2ccccc21	?	20µM[quencher]	?	-	-
CCOc1ccc(NC(=S)Nc2ccc(C)c([N+](=O)[O-])c2)cc1	?	31.6µM[quencher]	-	-	-
COCCCNC(=O)c1c[nH]c2ccc(S(=O)(=O)N3CCc4ccccc43)cc2c1=O	-	?	-	-	28µM
C/C(=N\Nc1ccc2nncn2n1)c1ccccn1	-	-	10µM	-	-
Cc1cc(C)c(/C=C/c2onc(C)c2S(=O)(=O)N2CCC(C(=O)N3CCN(c4ccccc4)CC3)CC2)c(C)c1	-	-	.	.	-
COC(=O)CC1Oc2ccc(Cl)cc2-n2cc(-c3ccc(C)cc3)nc21 (centres undefined)	-	-	.	.	-
CCCOc1ccc(Oc2nc(NCC(C)C)nc(N(C)C)n2)nn1	-	-	.	.	-
Cn1cccc1/C=C(\C#N)C(N)=S	?	-	-	-	-
CCn1ccnc1CN1CCc2c([nH]c3ccccc23)C1C1CCCCC1 (centres undefined)	?	-	28.2µM	-	-
CCOC(=O)C1=C(c2ccccc2)N=c2s/c(=C\c3cccc(O)c3)c(=O)n2C1c1cccs1 (centres undefined)	?	?	-	-	13µM

Source: PubChem
